The values below come from PubChem BioAssay (NCI).

The panel holds about 83,000 compounds, 20% with a hit somewhere; the sample as a whole holds those more often.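 96-well plates, one dose, 48 hours. Percent growth reported; active if below 10.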 Values without a mark were called inactive. Active and inactive are the calls of the source.

Holding throughout (test): NCI-60 one-dose screen, 48 h (100 = growth as untreated, 0 = no growth, -100 = all killed)
Holding throughout (conditions): 10 µM unless noted

Test [1] relates to DU-145 prostate.
In test [2] the test system is K-562 leukemia.
Test [3] concerns MALME-3M melanoma.
Test [4] deals with MDA-MB-231 breast.
Test [5] deals with RXF 393 renal.
In test [6] the test system is SF-268 CNS.
Test [7] concerns SF-295 CNS.
In test [8] the test system is SF-539 CNS.
Test [9] has as its system UACC-257 melanoma.
Test [10] relates to M14 melanoma.
Test [11] concerns HCT-15 colon.
In test [12] the test system is HT29 colon.
Test [13] deals with SNB-75 CNS.
For test [14], the system named is SNB-19 CNS.
The subject of test [15] is U251 CNS.
The test system of test [16] is PC-3 prostate.
Test [17] relates to SK-MEL-5 melanoma.
Test [18] concerns UACC-62 melanoma.
Test [19] relates to LOX IMVI melanoma.
In test [20] the test system is SK-MEL-28 melanoma.

In the case of `N/C(=N\OC(=O)c1ccccc1)C(C(=O)NOC(=O)c1ccccc1)C1CCCCC1` (stereo not given), the growth is 57.7% in test [1]; 2.85% (active) in test [2]; 85.3% in test [3]; 81.8% in test [4]; 82.1% in [5]; 31.9% in test [6]. In addition, the growth in test [7] is 41.6%; in [8], 75.1%; in test [9], 92.2%; in [10], 75.2%; in [11] it was 53.3%; in test [12], 96.7%. Moreover, the growth in test [13] is 35.7%; in test [14], 76%; in test [15], -25% (active); in test [16] it was 54.5%; in test [17] it was 74.3%; in [18], 56.6%. The growth in test [19] was -85.2% (active); in test [20], 93.3%.

As to `CC(=O)CC(c1ccc([N+](=O)[O-])cc1)c1c(O)c2ccccc2oc1=O` (stereo not given), the growth was 106% in test [1]; 104% in test [2]; 98.3% in test [3]; 95.9% in test [4]; 108% in test [5]; 99% in test [6]. In addition, the growth in test [7] is 104%; in [8] it was 97.1%; in test [9], 120%; in [10], 102%; in test [11] it was 110%; in test [12] it was 106%. Also, the growth was 81.7% in [13]; 109% in [14]; 104% in test [15]; 92% in test [16]; 91.9% in test [17]; 100% in [18]. In addition, the results for the growth in test [19] and in test [20] were 101% and 113%, respectively.

For `Oc1c(C(Nc2cccc3ccccc23)c2ccccc2)ccc2cccnc12` (stereo not given), the growth in test [1] is 35%; in test [2], 11.6%; in test [3] it was 31.7%; in [4], 17.8%; in test [5] it was 69.4%; in test [6], 23.4%. For the same compound, the growth was 7.99% (active) in [7]; 43.3% in test [8]; 22.5% in [9]; 0.701% (active) in [10]; 28.1% in test [11]; 29.3% in [12]. For the same compound, the growth in [13] is 72.2%; in test [14], 51.7%; in test [15], 20.6%; in [16], 38.1%; in test [17] it was 43.9%; in [18], 14.7%. Also, the growth in [19] is 15.3%; in test [20], 57.6%.

For the compound `CCCC(CCC)(C(N)=O)C(=O)O`, the growth was 108% in [1]; 120% in test [2]; 111% in [3]; 116% in test [4]; 124% in [5]; 102% in [6]. In addition, the growth in [7] was 107%; in [8], 120%; in [9], 102%; in test [10], 108%; in [11], 105%; in test [12] it was 101%. Moreover, the growth in test [13] is 104%; in [14], 112%; in test [15], 106%; in test [16], 121%; in test [17], 110%; in test [18], 106%. Moreover, the growth in test [19] was 93.5%; in test [20], 113%.

Consider `COc1cc(/C=N/NC(=O)Cn2c(-c3ccc(C)o3)nc3ccccc32)ccc1OCc1ccccc1`, for which the growth in test [1] is 105%; in [2], 65.5%; in [3], 115%; in test [4], 78.7%; in test [5], 85.6%; in test [6] it was 76.1%. Also, the growth in [7] was 91.7%; in [8], 103%; in test [9], 89.5%; in test [10] it was 85.2%; in test [11] it was 74.1%; in test [12], 87.2%. Also, the growth is 83.2% in test [13]; 79.6% in test [14]; 88.5% in [15]; 63.1% in [16]; 76.6% in test [17]; 77.8% in [18]. The growth in [19] was 88.1%; in test [20] it was 99.1%.

For the compound `O=C(Cc1ccc([N+](=O)[O-])cc1)Oc1ccccc1`, the growth in test [1] is 129%; in test [2], 104%; in test [3], 146%; in [4], 108%; in test [5], 122%; in [6], 111%. Further, the growth was 121% in test [7]; 105% in test [8]; 110% in test [9]; 106% in [10]; 104% in test [11]; 104% in test [12]. The growth in test [13] is 102%; in test [14], 103%; in test [15], 107%; in [16] it was 93.1%; in test [17], 105%; in [18], 101%. Moreover, the results for the growth in test [19] and in test [20] were 107% and 112%, respectively.

On to `CCN1C(=O)N(CC)C2C1NN=c1s/c(=C\c3ccco3)c(=O)n12` (stereo not given), for which the growth is 3.04% (active) in test [1]; 11.5% in test [2]; 55.8% in test [3]; 43% in test [4]; -2.28% (active) in [5]; 44% in [6]. Also, the growth in test [7] is 8.2% (active); in test [8] it was -1.22% (active); in test [9] it was 63%; in [10], 5.24% (active); in test [11], 19.9%; in test [12], 8.57% (active). Besides, the growth is -1.06% (active) in test [13]; 22.7% in test [14]; 22.7% in test [15]; 17.7% in [16]; 12.8% in [17]; 29.2% in test [18]. Besides, the growth in test [19] is 40.4%; in test [20], 58.9%.

`CNCCCn1c2c(c3ccc(Cl)cc3c1=O)C(=O)c1cc(OC)cnc1-2`: the growth in test [1] is -85.2% (active); in test [2] it was -66% (active); in [3], 72.8%; in [4] it was 77.3%; in test [5], 61.2%; in [6], 34.7%. Moreover, the growth in test [7] is 14.6%; in [8], 29.1%; in [9], 56.9%; in test [10] it was 36%; in test [11] it was -57.6% (active); in test [12] it was -80.5% (active). For the same compound, the growth is 14.7% in [13]; 28.3% in test [14]; -86.5% (active) in [15]; 38.6% in [16]; 32.4% in test [17]; 11% in [18]. The figures for the growth in [19] and in [20] were -83.7% (active) and 72.2%, respectively.
